Source: PubChem (National Center for Advancing Translational Sciences (NCATS))
KB-3-1 tox: kills parental KB-3-1 adenocarcinoma cells; KB-3-1 viability, CellTiter-Glo ATP luminescence, 72 h; hit rate 1.4% among 400,000; Potency, µM (series often up to 46.1 µM), most hits filed as cytotoxic; further: nearly all actives have a fitted effect of over 60% in size
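Here the drug-naive KB-3-1 line serves as comparator for MDR sub-line selectivity; cells received compound titrations, 72 h at 37 °C, then CellTiter-Glo readout.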
HT1080NT lethal: kills 2HG-producing HT-1080-NT fibrosarcoma cells; Potency, µM (highest dose often 46.1 µM), for the others: at the highest dose activity, negative = less viability, hits mostly cytotoxic; HT-1080-NT fibrosarcoma viability, CellTiter-Glo ATP luminescence, 48 h; hit rate 1.6% among 360,000; AID 686970;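 further: NT is the 2HG producing partner of a matched IDH1 knockdown line; 0% = DMSO-treated cells and -100% = media-only wells without cells; nearly all actives have a fitted effect of over 55% in size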
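Fibrosarcoma NT cells, 750 per well in 5% FBS RPMI, were exposed to compound for 48 hours. Viability: CellTiter-Glo luminescence.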
DT40 TDP1 CPT: DT40-hTDP1 cell growth loss with CPT. AID 686979. Potency, µM (doses to about 46.2 µM), for inactives: at the top dose activity change, negative = growth inhibition, hits mostly inhibitors. hit rate 12% among 420,000. chicken DT40 Tdp1-/-;hTDP1 cells + 20 nM CPT, ATP luminescence, 48 h; further: nearly all actives have a fitted effect of over 55% in size
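Chicken DT40 Tdp1-/- cells complemented with human TDP1, 400 cells/well, exposed to compounds plus 20 nM camptothecin for at least 48 h at 37 C; viability read as ATP content by CellTiter-Glo luminescence.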
KB-V1 cytotox: kills drug-selected multidrug resistant KB-V1 cells; KB-V1 MDR cells viability, CellTiter-Glo, 72 h; Potency, µM (series often up to 46.1 µM), most hits filed as cytotoxic; hit rate 3.4% among 400,000; further: nearly all actives have a fitted effect of over 60% in size
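qHTS viability screen in drug-selected KB-V1 MDR cells: 72 h compound treatment at 37 degrees C, ATP luminescence end point.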
DT40 TDP1 no CPT: qHTS for Inhibitors of human tyrosyl-DNA phosphodiesterase 1 (TDP1): qHTS in cells in absence of CPT; DT40 Tdp1-/- hTDP1 cells, no CPT, ATP luminescence, 48 h; Potency, µM (top dose mostly 46.2 µM), for inactives: top-dose activity change, negative = growth inhibition, hits mostly inhibitors; hit rate 15% among 420,000; AID 686978, 2013; further: nearly all actives have a fitted effect of over 55% in size
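No-CPT arm: Tdp1-/-;hTDP1 DT40 cells (400/well) plus compounds, incubated ≥48 hr at 37 °C. Readout CellTiter-Glo luminescence.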
HT1080 IDH1KD tx: toxicity to HT-1080 IDH1 knockdown cells (counter line); AID 686971; Potency, µM (highest dose often 46.1 µM), without a hit: at the top dose activity, negative = toxicity, usual class: cytotoxic; HT-1080 IDH1 knockdown viability, ATP luminescence, 48 h; hit rate 2% among 360,000;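 further: 0% = DMSO wells and -100% = cell-free medium wells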
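Luminescent ATP read-out (CellTiter-Glo, 10 min at room temperature) after 48 h compound exposure at 37 °C gave viability of IDH1-knockdown HT-1080 cells. Activity was normalised to DMSO and cell-free wells, then fitted as concentration-response curves.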
Starred values were filed as active, the others as inactive; i = inactive; ? = inconclusive; · = not tested or not shown; [ ] = remark or other dose. Only some compounds are listed: those with a hit (about 19% of all), similar ones and a draw of the others. The call rests on the fitted dose curve; in most records, active means well fitted curve in the direction sought with a large enough effect; inconclusive means small, poorly fitted or top-dose-only effect, or another doubt; inactive means no such curve, though single readings can be large; an effect the other way counts as inactive or inconclusive. Unless noted, on the % scale 0 is the no-effect control and ±100 the full control effect; potency means the concentration at half of the fitted maximal effect.

SMILES	KB-3-1 tox	HT1080NT lethal	DT40 TDP1 CPT	KB-V1 cytotox	DT40 TDP1 no CPT	HT1080 IDH1KD tx
FC(F)(F)c1cccc(-n2cc(-c3ccccc3)[nH]c2=S)c1	i	-4%	?	i	?	-4%
C=CC[C@@H](CC(=O)N(CCO)Cc1ccccc1)C(=O)N[C@H](COC(=O)[C@@H](CC=C)CC(=O)OC(C)(C)C)C(C)(C)C	i	-4%	?	i	?	-18%
N#Cc1c(N)nc(SCC(=O)NCCc2ccccc2)c(C#N)c1-c1cccs1	i	?	-4%	i	-16%	-13%[9.24 µM]
CC(C)Sc1nc(N2CCOCC2)c2c(c1C#N)CC(C)(C)SC2	?	-2%	?	6.5µM*	?	-3%
CN1CCN(C(CNC(=O)C(=O)NC2CCCC2)c2ccc(F)cc2)CC1 (centres undefined)	i	14%	-1%	i	3%	6%
CCS(=O)(=O)N1CCC(n2c(C(F)(F)F)nc3cccnc32)CC1	i	·	?	i	?	·
CCN(C(=O)C1CCN(S(=O)(=O)c2c(C)noc2/C=C/c2ccc(C)cc2)CC1)c1cccc(C)c1	i	·	1%	i	?	·
Nn1cnnc1N/N=C\c1ccc(-c2ccccc2[N+](=O)[O-])o1	7.3µM*	-23%	?	2.1µM*	-30%	-24%
COCCn1c(=S)[nH]c2cc(C(=O)N3CCN(C4CCCCC4)CC3)ccc2c1=O	i	-4%	?	i	?	-9%
Cc1cc(C)c[n+](CC(=O)c2ccc(-c3ccccc3)cc2)c1	?	-18%	18µM*	i	?	-10%
O=C(COC(=O)/C=C/c1ccccc1)NCc1ccccc1Cl	i	-1%	6%	i	4%	1%
COc1cc(-c2noc(-c3ccc(NCc4cccnc4)c([N+](=O)[O-])c3)n2)cc(OC)c1OC	i	·	7.3µM*	26µM*	6.5µM*	·
Cc1ccc(CN2CCC(NC(=O)c3ccccc3)CC2)cc1	i	9%	?	i	18µM*	16%
CN(C)[C@@H](CO)c1nnc([C@H](CC(=O)O)NC(=O)C2CCNCC2)o1	i	0%	4.6µM*	?	-1%	9%
CCCN(CC(=O)Nc1ccccc1C)C(=O)c1cccc(S(=O)(=O)N2CCN(c3ccccc3)CC2)c1	i	-1%	?	?	?	-17%
Cn1c(/C(C#N)=C/c2ccc(C(F)(F)F)cc2)nc2ccccc21	·	·	21µM*	·	13µM*	·
Cc1cccc(NC(=S)N=Nc2c(O)n(C)c3ccc(S(=O)(=O)N4CCOCC4)cc23)c1	?	-7%	3.7µM*	0.73µM*	3.3µM*	-26%
C(=C\c1ccc2ccccc2n1)/c1cccnc1	?	·	22µM*	i	16µM*	·
COCCn1c(CNC(=O)c2ccccc2C)nc2cccnc21	·	·	-10%	·	-22%	·
Clc1ccc(Cn2ncc3c(N4CCCCC4)ncnc32)c(Cl)c1	i	8%	23µM*	?	12µM*	6%
CCOc1ccc(NC(=O)c2cc3cc4cc(OC)ccc4nc3s2)cc1	i	·	-83%	i	4.6µM*	·
CCn1cc(C(=O)OCC(=O)Nc2c(C)cccc2C)c(=O)c2ccc(C)nc21	i	-18%	16µM*	i	23µM*	-16%
CC(=O)c1cccc(NC(=O)CSc2ccc(-c3sc(C)nc3C)nn2)c1	i	-18%	21µM*	?	23µM*	-19%
COc1ccc(C(=O)Nc2ccccc2C(=O)N/N=C/c2cccc3ccccc23)cc1	?	18µM*	21µM*	?	16µM*	18µM*
